The source of these data is PubChem BioAssay (Tox21).

Each structure is given as a SMILES string. Values joined by “and” are separate entries in the source; they are usually repeats but may differ in a detail not shown here. Equal entries are not always repeated. Records with an inconclusive call do not appear. Where a call stands in place of a potency, no number is given. A number with no mark means an inactive call. Active and inactive are the calls of the source. Unless noted, the call rests on the fitted dose curve; in most records, active means well fitted curve in the direction sought with a large enough effect in the repeat runs; inconclusive means weak or mixed curves; inactive means no such curve, though single readings can be large; an effect the other way counts as inactive or inconclusive.

For the first experiment, the target named is Estrogen receptor (Homo sapiens) (UniProt P03372). The experiment is described as follows: qHTS assay to identify small molecule agonists of the estrogen receptor alpha (ER-alpha) signaling pathway using the BG1 cell line (AID 743079). Further: nearly all actives have a fitted effect of over 20% in size. Further: potency means the concentration at half of the fitted maximal effect. The note with it: BG1Luc4E2 cells, ERE-luciferase agonist, 22 h; series mostly up to 70.3 µM; activation: at the top concentration.
Estrogen receptor (Homo sapiens), sequence (P03372 whole entry, looked up): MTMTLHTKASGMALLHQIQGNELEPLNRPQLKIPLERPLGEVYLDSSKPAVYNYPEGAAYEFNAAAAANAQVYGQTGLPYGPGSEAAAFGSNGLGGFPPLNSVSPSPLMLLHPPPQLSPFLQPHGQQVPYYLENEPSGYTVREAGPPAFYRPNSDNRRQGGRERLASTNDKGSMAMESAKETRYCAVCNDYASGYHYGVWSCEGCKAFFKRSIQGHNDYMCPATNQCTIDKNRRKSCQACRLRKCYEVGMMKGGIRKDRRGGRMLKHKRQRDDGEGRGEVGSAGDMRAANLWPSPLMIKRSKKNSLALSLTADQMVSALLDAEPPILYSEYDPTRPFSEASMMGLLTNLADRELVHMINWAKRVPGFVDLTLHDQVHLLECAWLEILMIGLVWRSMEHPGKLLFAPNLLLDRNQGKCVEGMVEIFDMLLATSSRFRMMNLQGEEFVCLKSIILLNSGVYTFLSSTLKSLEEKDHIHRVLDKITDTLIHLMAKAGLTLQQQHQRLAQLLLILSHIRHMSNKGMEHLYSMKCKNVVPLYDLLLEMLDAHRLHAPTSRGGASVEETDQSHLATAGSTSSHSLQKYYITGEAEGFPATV
For `CCCCC(CC)COC(=O)CCCCC(=O)OCC(CC)CCCC` (stereo not drawn), the Potency entry is “inactive”.
As for `O=C(O)CCCC[C@@H]1SC[C@@H]2NC(=O)N[C@@H]21`, the Potency entry is “inactive”.
Still for that read-out and setting: in the case of `CCc1cccc(C)c1N` it was “inactive”.
As to `CC(=O)CC(=O)Nc1ccccc1C`, the “activation” value was 1.13%.
Turning to `O=C(O)c1cc(O)c(O)c(O)c1`, the Potency result was “inactive”.
Still for that read-out and setting: in the case of `C=C(C)C(=O)O[C@H]1C[C@@H]2CC[C@@]1(C)C2(C)C` it was “inactive”.
As for `C#CCN(C)Cc1ccccc1`, the “activation” value is -0.512% [at 32.5 µM].
Regarding `Cc1ccc(N(C)C)cc1`, the Potency was 61.1 µM (active).
On to `O=C(O)c1ccccc1C(c1ccc(O)cc1)c1ccc(O)cc1`, for which the “activation” value is -0.185%.
As for `Fc1ccc(Br)cc1`, the “activation” value was 8.88%.
Take `CCCCCCCCCCCCCCO`: the Potency result is “inactive”.
As for `O=[N+]([O-])c1ccc(/C=C/c2ccc([N+](=O)[O-])cc2S(=O)(=O)O)c(S(=O)(=O)O)c1`, the Potency result is “inactive”.
Turning to `O=C=NCCCCCCN=C=O`, the Potency result is “inactive”.
Regarding `CC(c1cc2ccccc2s1)N(O)C(N)=O` (stereo not drawn), the Potency entry was “inactive”.
On to `COS(C)(=O)=O`, for which the Potency entry is “inactive”.
As for `Cc1cccc(O)c1`, the Potency result was “inactive”.
On to `CN(C)CCCN`, for which the Potency result is “inactive”.
Regarding `CC(C)(N)CO`, the Potency entry is “inactive”.
Consider `c1c[nH]cn1`, for which the Potency entry is “inactive”.
Turning to `CCCCCCCCCCCCS`, the Potency entry is “inactive”.
The same measure, in the same setting: in the case of `COc1cc(Cc2cnc(N)nc2N)cc(OC)c1OC` it was “inactive”; in that of `CCCCCCCCCC`, “inactive”.
The same measure, in the same setting: in the case of `CCN(CC)c1ccc(C(=O)c2ccccc2C(=O)O)c(O)c1` it was 17.3 µM (active) and 43.3 µM (active); in that of `FC(F)(F)c1ccc(Cl)c(Cl)c1`, “inactive”; in that of `CC[C@H](C)C(=O)O[C@H]1C[C@@H](C)C=C2C=C[C@H](C)[C@H](CC[C@@H]3C[C@@H](O)CC(=O)O3)[C@H]21`, “inactive”.
In the case of `CCCCN(CCCC)CCCC`, the Potency entry is “inactive”.
For `CC(C)c1ccc(S(=O)(=O)O)cc1`, the Potency entry is “inactive”.
Regarding `C=CCOC(=O)c1ccccc1C(=O)OCC=C`, the “activation” value is 5.21%.
For `c1ccc(OCCOc2ccccc2)cc1`, the Potency was 61.1 µM (active) and 54.5 µM (active).
On to `CC(=O)c1ccccc1`, for which the Potency entry was “inactive”.
On to `O=C(OCCOCCOC(=O)c1ccccc1)c1ccccc1`, for which the “activation” value is 0.0605%.
With `C/C=C1/CC2C=CC1C2` (stereo not drawn), the Potency entry was “inactive”.
Take `CCCCCCOCCO`: the Potency result was “inactive”.
With `OC[C@H]1O[C@@](CO)(O[C@H]2O[C@H](CO)[C@@H](O)[C@H](O)[C@H]2O)[C@@H](O)[C@@H]1O`, the Potency entry is “inactive”.

Test system in the next experiment: not listed separately
In words: qHTS assay to identify small molecule antagonists of the estrogen receptor alpha (ER-alpha) signaling pathway using the BG1 cell line (AID 743080; calls by dose curve;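 further: BG1 cells stimulated with 17beta-estradiol alongside compound; nearly all actives have a fitted effect of over 25% in size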). The note with it: BG1Luc4E2 ERE-luciferase antagonist mode, luminescence; series mostly up to 70.3 µM; activity change, negative = inhibition: at the top concentration. Summed up:
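After 5 days in phenol-red-free 10% charcoal-stripped FBS medium, BG1-Luc-4E2 cells were seeded, left 24 h at 37 C, co-treated with compounds and 17beta-estradiol for 21.5 h, then assayed for viability and luciferase.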
For `CCCCC(CC)COC(=O)CCCCC(=O)OCC(CC)CCCC` (stereo not drawn), the Potency result is “inactive”.
As for `O=C(O)CCCC[C@@H]1SC[C@@H]2NC(=O)N[C@@H]21`, the Potency result was “inactive”.
With `CCc1cccc(C)c1N`, the “activity change, negative = inhibition” value is 12.9%.
Take `CC(=O)CC(=O)Nc1ccccc1C`: the Potency result was “inactive”.
In the case of `O=C(O)c1cc(O)c(O)c(O)c1`, the Potency entry is “inactive”.
Consider `C=C(C)C(=O)O[C@H]1C[C@@H]2CC[C@@]1(C)C2(C)C`, for which the Potency result is “inactive”.
On the same count and under the same terms, in the case of `C#CCN(C)Cc1ccccc1` it was “inactive”.
`Cc1ccc(N(C)C)cc1`: the Potency result is “inactive”.
Take `O=C(O)c1ccccc1C(c1ccc(O)cc1)c1ccc(O)cc1`: the “activity change, negative = inhibition” value was 4.21%.
Consider `Fc1ccc(Br)cc1`, for which the Potency result was “inactive”.
For `CCCCCCCCCCCCCCO`, the “activity change, negative = inhibition” value was 12.2% [at 95 µM].
As to `O=[N+]([O-])c1ccc(/C=C/c2ccc([N+](=O)[O-])cc2S(=O)(=O)O)c(S(=O)(=O)O)c1`, the Potency result was “inactive”.
On to `O=C=NCCCCCCN=C=O`, for which the Potency entry is “inactive”.
In the case of `CC(c1cc2ccccc2s1)N(O)C(N)=O` (stereo not drawn), the Potency result is “inactive”.
Take `COS(C)(=O)=O`: the Potency entry was “inactive”.
Regarding `Cc1cccc(O)c1`, the Potency result was “inactive”.
The same measure, in the same setting: in the case of `CN(C)CCCN` it was “inactive”.
`CC(C)(N)CO`: the “activity change, negative = inhibition” value was 3.49%.
With `c1c[nH]cn1`, the Potency entry was “inactive”.
As for `CCCCCCCCCCCCS`, the “activity change, negative = inhibition” value is -10.8%.
As for `COc1cc(Cc2cnc(N)nc2N)cc(OC)c1OC`, the Potency result is “inactive”.
As to `CCCCCCCCCC`, the Potency result was “inactive”.
In the case of `FC(F)(F)c1ccc(Cl)c(Cl)c1`, the Potency entry was “inactive”.
As for `CCCCN(CCCC)CCCC`, the Potency result was “inactive”.
For `CC(C)c1ccc(S(=O)(=O)O)cc1`, the Potency entry is “inactive”.
As for `C=CCOC(=O)c1ccccc1C(=O)OCC=C`, the Potency result was “inactive”.
On to `CC(=O)c1ccccc1`, for which the Potency result was “inactive”.
For `O=C(OCCOCCOC(=O)c1ccccc1)c1ccccc1`, the Potency result is “inactive”.
As to `C/C=C1/CC2C=CC1C2` (stereo not drawn), the Potency entry is “inactive”.
With `CCCCCCOCCO`, the Potency entry was “inactive”.
Consider `OC[C@H]1O[C@@](CO)(O[C@H]2O[C@H](CO)[C@@H](O)[C@H](O)[C@H]2O)[C@@H](O)[C@@H]1O`, for which the Potency result was “inactive”.

Test system in another experiment: not listed separately
The experiment is described as follows: qHTS assay to identify small molecule antagonists of the estrogen receptor alpha (ER-alpha) signaling pathway using the BG1 cell line - cell viability counter screen (AID 743081).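 Further: compound given together with 17beta-estradiol as the ER stimulus; nearly all actives have a fitted effect of over 45% in size.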 The note with it: BG1Luc4E2 viability, CellTiter-Fluor, 22 h; series mostly up to 70.3 µM; activity change, negative = cytotoxicity: at the top concentration.
On to `CCCCC(CC)COC(=O)CCCCC(=O)OCC(CC)CCCC` (stereo not drawn), for which the Potency entry is “inactive”.
For `O=C(O)CCCC[C@@H]1SC[C@@H]2NC(=O)N[C@@H]21`, the Potency entry is “inactive”.
Same read-out and setting: in the case of `CCc1cccc(C)c1N` it was “inactive”.
In the case of `CC(=O)CC(=O)Nc1ccccc1C`, the Potency entry was “inactive”.
As to `O=C(O)c1cc(O)c(O)c(O)c1`, the “activity change, negative = cytotoxicity” value is -6.64%.
Turning to `C=C(C)C(=O)O[C@H]1C[C@@H]2CC[C@@]1(C)C2(C)C`, the Potency entry is “inactive”.
As to `CN(C)CCC(c1ccc(Cl)cc1)c1ccccn1` (stereo not drawn), the “activity change, negative = cytotoxicity” value is -16.4%.
On to `C#CCN(C)Cc1ccccc1`, for which the “activity change, negative = cytotoxicity” value was 9.53%.
For `Cc1ccc(N(C)C)cc1`, the Potency result is “inactive”.
With `O=C(O)c1ccccc1C(c1ccc(O)cc1)c1ccc(O)cc1`, the “activity change, negative = cytotoxicity” value is 8.16%.
Regarding `Fc1ccc(Br)cc1`, the Potency result is “inactive”.
Take `CCCCCCCCCCCCCCO`: the Potency result is “inactive”.
As to `O=[N+]([O-])c1ccc(/C=C/c2ccc([N+](=O)[O-])cc2S(=O)(=O)O)c(S(=O)(=O)O)c1`, the Potency entry was “inactive”.
Consider `O=C=NCCCCCCN=C=O`, for which the Potency entry is “inactive”.
In the case of `CC(c1cc2ccccc2s1)N(O)C(N)=O` (stereo not drawn), the Potency entry is “inactive”.
The same measure, in the same setting: for `COS(C)(=O)=O` the value was “inactive”; for `Cc1cccc(O)c1`, “inactive”.
Same read-out and setting: for `CN(C)CCCN` the value was “inactive”; for `CC(C)(N)CO`, “inactive”.
For `c1c[nH]cn1`, the Potency entry is “inactive”.
As for `CCCCCCCCCCCCS`, the Potency result is “inactive”.
In the case of `COc1cc(Cc2cnc(N)nc2N)cc(OC)c1OC`, the “activity change, negative = cytotoxicity” value is 4.5%.
On to `CCCCCCCCCC`, for which the Potency entry was “inactive”.
Regarding `CCN(CC)c1ccc(C(=O)c2ccccc2C(=O)O)c(O)c1`, the Potency entry was “inactive”.
`FC(F)(F)c1ccc(Cl)c(Cl)c1`: the Potency result was “inactive”.
On the same count and under the same terms, for `CC[C@H](C)C(=O)O[C@H]1C[C@@H](C)C=C2C=C[C@H](C)[C@H](CC[C@@H]3C[C@@H](O)CC(=O)O3)[C@H]21` the value was “inactive”.
Still for that read-out and setting: in the case of `CCCCN(CCCC)CCCC` it was “inactive”; in that of `CC(C)c1ccc(S(=O)(=O)O)cc1`, “inactive”.
As to `C=CCOC(=O)c1ccccc1C(=O)OCC=C`, the Potency entry is “inactive”.
As to `CC(C)CC(=O)CC(C)C`, the Potency result is “inactive”.
For the molecule `CN(C)CCC(c1ccccc1)c1ccccn1` (stereo not drawn), the “activity change, negative = cytotoxicity” value was 3.06%.
As for `c1ccc(OCCOc2ccccc2)cc1`, the Potency entry was “inactive”.
For the molecule `CC(=O)c1ccccc1`, the Potency entry was “inactive”.
As for `O=C(OCCOCCOC(=O)c1ccccc1)c1ccccc1`, the Potency result was “inactive”.
Turning to `C/C=C1/CC2C=CC1C2` (stereo not drawn), the Potency entry is “inactive”.
Turning to `CCCCC(CC)COC(=O)CS` (stereo not drawn), the Potency result was “inactive”.
`CCCCCCOCCO`: the Potency entry was “inactive”.
Turning to `OC[C@H]1O[C@@](CO)(O[C@H]2O[C@H](CO)[C@@H](O)[C@H](O)[C@H]2O)[C@@H](O)[C@@H]1O`, the Potency result is “inactive”.
